{"source": "the supplement of paper PMC4022240", "binders": {"B1": {"name": "Unmod H1 variant S E T V P P A P A A S A A (peptide)", "chain": "SETVPPAPAASAA"}, "B2": {"name": "Unmod H1 variant T P K K A S K P K K A A S (peptide)", "chain": "TPKKASKPKKAAS"}, "B3": {"name": "Unmod H1 variant K A A S K A P T K K P K A (peptide)", "chain": "KAASKAPTKKPKA"}, "B4": {"name": "Unmod H1 variant K P K A T P V K K A K K K (peptide)", "chain": "KPKATPVKKAKKK"}, "B5": {"name": "Unmod H1 variant K K A K K P K T V K A K P (peptide)", "chain": "KKAKKPKTVKAKP"}}, "note": "± gives the standard deviation.", "data": [{"target": "T1, HaloTag-ATRX ADD domain (163-292)", "T1 chain": "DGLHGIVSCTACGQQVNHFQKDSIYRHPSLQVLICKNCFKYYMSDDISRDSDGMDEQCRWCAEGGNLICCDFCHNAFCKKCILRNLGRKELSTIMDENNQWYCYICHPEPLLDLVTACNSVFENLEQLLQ", "assay": "peptide microarray binding signal (635 nm), min-max normalized on array (fraction of array maximum); higher = stronger binding", "settings": "peptide region: Unmod H1 variant; binder concentration: 50 nM", "method_in_brief": "(§1)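 Arrays carried histone 13-mer peptide–cellulose conjugates printed in triplicate on nitrocellulose alongside a Cy3 tracer. After overnight blocking at 4°C, they were incubated for 1 h at 4°C with biotin-labelled HaloTag reader fusions (10 nM to 1 μM) plus streptavidin-Alexa Fluor 647, or with rabbit histone antibodies (1:10,000 to 1:2,000) plus anti-rabbit Alexa 647. Scanning on an Axon GenePix 4000B used 635 nm for signal and 532 nm for misprints. The binding signal reported is each triplicate's mean spot intensity after per-library min-max scaling.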", "values": [{"binder": "B1", "peptide microarray binding signal": "0.0132 ± 0.00014"}, {"binder": "B2", "peptide microarray binding signal": "0.0118 ± 0.00065"}, {"binder": "B3", "peptide microarray binding signal": "0.0142 ± 0.00045"}, {"binder": "B4", "peptide microarray binding signal": "0.0137 ± 0.0012"}, {"binder": "B5", "peptide microarray binding signal": "0.0134 ± 0.00092"}]}, {"target": "T1, HaloTag-ATRX ADD domain (163-292)", "assay": "peptide microarray binding signal (635 nm), min-max normalized on array (fraction of array maximum); higher = stronger binding", "settings": "peptide region: Unmod H1 variant; binder concentration: 500 nM", "method_in_brief": "as §1", "values": [{"binder": "B1", "peptide microarray binding signal": "0.00691 ± 0.00014"}, {"binder": "B2", "peptide microarray binding signal": "0.00967 ± 0.00036"}, {"binder": "B3", "peptide microarray binding signal": "0.0141 ± 0.00028"}, {"binder": "B4", "peptide microarray binding signal": "0.0124 ± 0.00028"}, {"binder": "B5", "peptide microarray binding signal": "0.00981 ± 0.00033"}]}, {"target": "HaloTag-ING2 PHD (mouse Ing2 200-280)", "assay": "peptide microarray binding signal (635 nm), min-max normalized on array (fraction of array maximum); higher = stronger binding", "settings": "peptide region: Unmod H1 variant; binder concentration: 10 nM", "method_in_brief": "as §1", "values": [{"binder": "B1", "peptide microarray binding signal": "0.00448 ± 6.1e-05"}, {"binder": "B2", "peptide microarray binding signal": "0.00167 ± 1.7e-05"}, {"binder": "B3", "peptide microarray binding signal": "0.00257 ± 0.00013"}, {"binder": "B4", "peptide microarray binding signal": "0.00209 ± 5.3e-05"}, {"binder": "B5", "peptide microarray binding signal": "0.00215 ± 4.5e-05"}]}, {"target": "HaloTag-ING2 PHD (mouse Ing2 200-280)", "assay": "peptide microarray binding signal (635 nm), min-max normalized on array (fraction of array maximum); higher = stronger binding", "settings": "peptide region: Unmod H1 variant; binder concentration: 100 nM", "method_in_brief": "as §1", "values": [{"binder": "B1", "peptide microarray binding signal": "0.00446 ± 0.00013"}, {"binder": "B2", "peptide microarray binding signal": "0.00489 ± 0.00044"}, {"binder": "B3", "peptide microarray binding signal": "0.019 ± 0.0066"}, {"binder": "B4", "peptide microarray binding signal": "0.00319 ± 0.00028"}, {"binder": "B5", "peptide microarray binding signal": "0.00645 ± 0.00057"}]}, {"target": "anti-H3K4me3 antibody ab8580", "assay": "peptide microarray binding signal (635 nm), min-max normalized on array (fraction of array maximum); higher = stronger binding", "settings": "peptide region: Unmod H1 variant; binder concentration: 1:2,000 dilution", "method_in_brief": "as §1", "values": [{"binder": "B1", "peptide microarray binding signal": "0.00151 ± 2.3e-05"}, {"binder": "B2", "peptide microarray binding signal": "0.000698 ± 3.6e-05"}, {"binder": "B3", "peptide microarray binding signal": "0.000963 ± 1.4e-05"}, {"binder": "B4", "peptide microarray binding signal": "0.000547 ± 2.7e-05"}, {"binder": "B5", "peptide microarray binding signal": "0.000642 ± 1.6e-05"}]}, {"target": "anti-H3K4me3 antibody ab8580", "assay": "peptide microarray binding signal (635 nm), min-max normalized on array (fraction of array maximum); higher = stronger binding", "settings": "peptide region: Unmod H1 variant; binder concentration: 1:10,000 dilution", "method_in_brief": "as §1", "values": [{"binder": "B1", "peptide microarray binding signal": "0.00223 ± 4e-05"}, {"binder": "B2", "peptide microarray binding signal": 0.000571}, {"binder": "B3", "peptide microarray binding signal": "0.001027 ± 1e-05"}, {"binder": "B4", "peptide microarray binding signal": "0.00126 ± 2.2e-05"}, {"binder": "B5", "peptide microarray binding signal": "0.000628 ± 6.7e-06"}]}, {"target": "anti-H3K9me3 antibody ab8898", "assay": "peptide microarray binding signal (635 nm), min-max normalized on array (fraction of array maximum); higher = stronger binding", "settings": "peptide region: Unmod H1 variant; binder concentration: 1:2,000 dilution", "method_in_brief": "as §1", "values": [{"binder": "B1", "peptide microarray binding signal": "0.000891 ± 7.7e-05"}, {"binder": "B2", "peptide microarray binding signal": 0.000181}, {"binder": "B3", "peptide microarray binding signal": "0.000257 ± 5.3e-06"}, {"binder": "B4", "peptide microarray binding signal": "0.0008 ± 0.00013"}, {"binder": "B5", "peptide microarray binding signal": "0.000151 ± 1.6e-06"}]}, {"target": "anti-H3K9me3 antibody ab8898", "assay": "peptide microarray binding signal (635 nm), min-max normalized on array (fraction of array maximum); higher = stronger binding", "settings": "peptide region: Unmod H1 variant; binder concentration: 1:10,000 dilution", "method_in_brief": "as §1", "values": [{"binder": "B1", "peptide microarray binding signal": "0.00115 ± 2e-05"}, {"binder": "B2", "peptide microarray binding signal": "0.000519 ± 5.6e-06"}, {"binder": "B3", "peptide microarray binding signal": "0.000807 ± 1.5e-05"}, {"binder": "B4", "peptide microarray binding signal": "0.000634 ± 1.2e-05"}, {"binder": "B5", "peptide microarray binding signal": "0.000634 ± 1.2e-05"}]}]}
